Test [1] is described as follows: Cytometry Cell-Based qHTS for Inhibitors of the mTORC1 Signaling Pathway in MEF cells (AID 2668).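 Further: Tsc2-/- p53-/- mouse embryonic fibroblasts stably re-expressing wild-type Tsc2; percent cells positive for phospho-rpS6 Ser235/236 relative to propidium iodide stain.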 An outline of the steps: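 MEFs (Tsc2-/-, p53-/- stably expressing WT Tsc2) treated 24 h at 37 degree Celsius, fixed, stained with Alexa-488 anti-phospho-rpS6 Ser235/236 and propidium iodide; Acumen laser scanning. Reported as % positive cells, phospho-S6 normalized to PI.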
A general note: qHTS replaces the single test concentration by a dilution series.

Test [2] in a line: Validation screen for inhibitors of Lassa infection (AID 463096; calls by dose curve).
Test [3] in a line: Validation screen for small molecules that induce DNA re-replication in MCF 10A normal breast cells (AID 463097). Further: nearly all actives have a fitted effect of over 60% in size. In a few lines:
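MCF 10A cells exposed to compound 48 hr at 37 C, 5% CO2, then Hoechst-stained 40 min. Laser-scanning imaging of nuclear DNA content (405 nm ex, 500-530 nm em); re-replication scored as rise in nuclei with elevated fluorescence intensity.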

In test [4] the target is Tumor susceptibility gene 101 protein (Homo sapiens) (UniProt Q99816). The experiment in a line: qHTS Validation Assay for Iinhibitors of HIV-1 Budding by Blocking the Interaction of PTAP/TSG101 (AID 485342; calls by dose curve). An outline of the steps:
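Tsg101 binding domain (10 uM) with FITC-labeled PTAP peptide (50 nM) in HEPES pH 7.5 buffer, 20 min at r.t. with compounds. Binding measured by fluorescence polarization.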

Test [5] in a line: qHTS Validation Assay to Find Inhibitors of Chronic Active B-Cell Receptor Signaling (AID 485345; active means well fitted curve in the direction sought with a large enough effect in the main read-out, with a control signal flat, not every such curve was filed as active). An outline of the steps:
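Read-out: ratio of filter-corrected green (IkappaBalpha fusion) to red (native) luciferase signal in doxycycline-induced TMD8 cells after 4 h at 37C. Titration spanned 46 uM–3 nM; Data were normalised to basal cells and 10 uM MG-132 wells.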

For test [6], the target named is Beta-2 adrenergic receptor (Homo sapiens) (UniProt P07550). Put plainly: qHTS validation assay of beta-arrestin-biased ligands of beta2-adrenergic receptor (AID 485366). In a few lines: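 Tango cells expressing recombinant beta2-AR and beta-arrestin with tTA-driven luciferase, in DMEM with 1% FBS. Compounds were titrated up to 46 microM for 18 hr at 37 degrees C. Luminescence was read 15 min after substrate; curves were fitted and class-assigned.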

Test [7] is described as follows: Quantitative high throughput screen for delayed death inhibitors of the malarial parasite plastid, 96 hour incubation (AID 488745). Further: nearly all actives have a fitted effect of over 70% in size. An outline of the steps: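 P. falciparum carrying an integrated firefly luciferase reporter, grown in erythrocytes (2% hematocrit, 0.1% parasitemia final) in RPMI 1640/0.5% Albumax, was exposed to compound for 96 h (two generations) at 37 C, 5% CO2. Luminescence decrease indicated growth inhibition.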

The nature of test [8]: Quantitative high throughput screen for delayed death inhibitors of the malarial parasite plastid, 48 hour incubation (AID 488752). Further: nearly all actives have a fitted effect of over 65% in size. In a few lines:
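Erythrocytes infected with P. falciparum carrying an integrated firefly luciferase reporter (2% hematocrit, 0.1% parasitemia final) were exposed to compounds in RPMI 1640/0.5% Albumax for 48 h at 37 C, 5% CO2. Growth inhibition was scored as reduced luminescence.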

Test [9] concerns the target Thioredoxin reductase 1, cytoplasmic (Rattus norvegicus) (UniProt O89049). Put plainly: qHTS Assay for Substrates of Mammalian Selenoprotein Thioredoxin Reductase 1 (TrxR1) (AID 488772).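 Further: NADPH fluorescence in the first read after selenite addition and not the 8 min delta; a drop in NADPH fluorescence below the no-compound background marks a TrxR1 substrate.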 In a few lines: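 Quantitative HTS in Tris-HCl buffer at pH 7.5 with EDTA and Tween-20, using rat TrxR1, 400 uM NADPH and 400 uM selenite (final). A fall in initial NADPH fluorescence relative to background marked substrate behaviour.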

Test [10] concerns the target Flap endonuclease 1 (Homo sapiens) (UniProt P39748). The experiment in a line: qHTS Validation Assay for the Inhibitors of Human Flap endonuclease 1 (FEN1) (AID 488816). An outline of the steps: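 Readings taken at 0 and 15 min after starting the reaction with 50 nM (final) substrate supplied the signal. Compounds had first sat with 10 nM FEN1 reagent for 15 min at room temperature. Values come from Hill-equation concentration-response fits.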

Test [11] deals with M-phase phosphoprotein 8 (Homo sapiens) (UniProt Q99549). Put plainly: qHTS Validation Assay for Inhibitors for MPP8 Chromodomain Interactions with Methylated Histone Tails (AID 488949). Further: nearly all actives have a fitted effect of over 55% in size. Further: potency means the concentration at half of the fitted maximal effect. In a few lines: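 MPP8 (50 nM) was pre-bound to 50 nM biotinylated H3(1-18)K9me3 peptide in PBS pH 7.4 with 0.01% Tween-20. Compounds were then added for 30 min at room temperature, and complex disruption was read by AlphaScreen with streptavidin donor and nickel-chelate acceptor beads.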

In test [12] the target is Methanococcus maripaludis chaperonin (MmCpn) (UniProt Q6LX38). The experiment in a line: High-Throughput Screening for Modulators of Cytosolic Chaperonin Activity: MmCpn Primary Screen (AID 488978).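 Further: 50 nM MmCpn enzyme hydrolysing 30 µM ATP at 37 °C.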 An outline of the steps:
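MmCpn at 50 nM final was preincubated 5 min at RT with compound. ATP was then added at 30 uM final for 10 min at 37 C. ADP formed was detected by Transcreener HTRF (665/590 nm).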

Test [13] concerns the target Transient receptor potential cation channel subfamily V member 1 (Homo sapiens) (UniProt Q8NER1). The experiment in a line: HTS Assay for Compounds that Act as Enhancers of the Vanilloid Receptor 1 (AID 488979). In a few lines:
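Calcium influx kinetics via Fluo-8 (480/520 nm) in TRPV1-expressing cells, 2000/well cultured overnight at 35.5C. Compound-alone read 3 min (agonist phase), followed by EC20 capsaicin challenge for 2 min (enhancer phase).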

Test [14] concerns the target Thyrotropin receptor (Homo sapiens) (UniProt P16473). Put plainly: qHTS Assay for Antagonists of the Thyroid Stimulating Hormone Receptor (AID 488980). In a few lines:
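TSHR-transfected HEK293 cells (2000/well) in HEPES-buffered HBSS with 70 uM RO 20-1724 were stimulated with 4 nM TSH (EC80, final) in the presence of compound. cAMP was measured by HTRF competition after lysis and 30 min at RT.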

In test [15] the target is D(1A) dopamine receptor (Homo sapiens) (UniProt P21728). The experiment in a line: HTS Assay for Allosteric Agonists of the Human D1 Dopamine Receptor: Primary Screen for Agonists (AID 488981). Further: potency means the concentration at half of the fitted maximal effect. In a few lines: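 Calcium flux in an inducible, force-coupled HEK293 Trex D1 line (overnight at 30 C): agonist mode is the 180 s kinetic read after compound; potentiator mode is the following 180 s read after dopamine at EC20.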

For test [16], the target named is DNA polymerase III PolC-type (Bacillus subtilis (strain 168)) (UniProt P13267). Put plainly: qHTS Validation Assay for the Inhibitors of DNA Replication in Gram-Positive Bacteria (AID 485295).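 Further: PicoGreen fluorescence of double-stranded DNA made on primed circular M13 template.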 An outline of the steps: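 Reconstituted B. subtilis Pol III holoenzyme (PolC, beta clamp, SSB, primase) preincubated with compound, then M13Gori single-stranded circular template with dNTPs/NTPs added; room temperature reaction. Stopped with EDTA/PicoGreen; dsDNA fluorescence read, EDTA as full-inhibition control.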

Test [17] deals with ATP-dependent 6-phosphofructokinase (Trypanosoma brucei brucei) (UniProt O15648). The experiment in a line: qHTS Validation Assay to Find Inhibitors of T. brucei phosphofructokinase (AID 485368). Conditions: T. brucei PFK enzyme assay, qHTS 7-point titration; at 57.5 µM (top of the series). An outline of the steps: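 Activity was read as ADP production by luminescence (ADP-Glo) after 45 min at room temperature. The enzyme was 1.25nM PFK in 0.1M TEA pH 8.0 with 0.5 mM F6P, 0.1mM ATP and 5 mM MgCl2. Compounds were titrated up to 57 uM and % activity normalized to no-enzyme and full-enzyme controls.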

Test [18] concerns the target Chromobox protein homolog 1 (Homo sapiens) (UniProt P83916). Put plainly: qHTS Validation Assay for Inhibitors of HP1-beta Chromodomain Interactions with Methylated Histone Tails (AID 488953). Further: nearly all actives have a fitted effect of over 50% in size. Further: potency means the concentration at half of the fitted maximal effect. In a few lines:
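HP1-beta (50 nM) was preincubated 30 min at room temperature with biotinylated H3(1-18)K9me3 peptide (50 nM) in PBS pH 7.4, 0.01% Tween-20, then with compounds 30 min. AlphaScreen signal was read after streptavidin donor/nickel chelate acceptor beads (10 ug/mL final).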

Test [19] deals with Ubiquitin carboxyl-terminal hydrolase 2 (Homo sapiens) (UniProt O75604). The experiment in a line: qHTS Validation Assay for Inhibitors of Ubiquitin-specific Protease USP2a Using CHOP2 as the Reporter (AID 463106). An outline of the steps:
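10nM USP2 core + cpd, 30min RT; add 25nM Ub-CHOP2/25nM substrate; 60min RT; FI 485/531nm. Buffer Tris pH 8.0, CaCl2, BME, CHAPS. Norm. to NEM = 100% inhibition; time-zero read flags fluorescent artifacts.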

The target in test [20] is Thioredoxin reductase 1, cytoplasmic (Rattus norvegicus) (UniProt O89049). Put plainly: qHTS Assay for Inhibitors of Mammalian Selenoprotein Thioredoxin Reductase 1 (TrxR1) (AID 488773).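 Further: drop in NADPH fluorescence over an 8 min run after selenite addition; nearly all actives have a fitted effect of over 40% in size.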 Conditions: Potency: inhibition. An outline of the steps: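 Steps: enzyme (90 nM) plus NADPH (400 uM final), 5 min at ~22 deg C; compound added, 15 min; selenite (400 uM final) added; fluorescence followed for 8 min. Concentration-response curves derived from the normalized delta values.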

Results filed as inconclusive are left out. Active and inactive are the calls of the source. Unless noted, the call rests on the fitted dose curve; in most records, active means well fitted curve in the direction sought with a large enough effect; inconclusive means small, poorly fitted or top-dose-only effect, or another doubt; inactive means no such curve, though single readings can be large; an effect the other way counts as inactive or inconclusive.

Thyrotropin receptor (Homo sapiens), sequence (P16473 whole entry, looked up): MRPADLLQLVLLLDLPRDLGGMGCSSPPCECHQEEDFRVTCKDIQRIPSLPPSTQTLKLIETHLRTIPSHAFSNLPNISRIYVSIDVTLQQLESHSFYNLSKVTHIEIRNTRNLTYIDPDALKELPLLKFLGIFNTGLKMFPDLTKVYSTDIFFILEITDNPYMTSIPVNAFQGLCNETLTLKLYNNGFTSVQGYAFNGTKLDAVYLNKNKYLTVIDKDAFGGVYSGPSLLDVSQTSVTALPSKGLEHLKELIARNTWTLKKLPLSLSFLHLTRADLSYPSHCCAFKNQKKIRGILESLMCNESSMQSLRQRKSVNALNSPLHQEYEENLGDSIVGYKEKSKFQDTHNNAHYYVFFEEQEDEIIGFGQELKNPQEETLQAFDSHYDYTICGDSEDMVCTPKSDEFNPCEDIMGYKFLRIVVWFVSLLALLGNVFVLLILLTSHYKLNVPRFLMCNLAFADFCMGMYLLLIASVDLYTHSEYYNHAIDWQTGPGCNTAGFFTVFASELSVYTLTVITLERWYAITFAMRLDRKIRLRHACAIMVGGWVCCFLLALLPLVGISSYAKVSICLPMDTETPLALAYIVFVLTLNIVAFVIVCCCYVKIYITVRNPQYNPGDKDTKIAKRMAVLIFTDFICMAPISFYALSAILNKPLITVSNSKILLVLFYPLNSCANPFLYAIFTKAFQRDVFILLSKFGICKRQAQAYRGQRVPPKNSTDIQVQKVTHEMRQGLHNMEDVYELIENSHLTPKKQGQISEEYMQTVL
Methanococcus maripaludis chaperonin (MmCpn), sequence (Q6LX38 1-543): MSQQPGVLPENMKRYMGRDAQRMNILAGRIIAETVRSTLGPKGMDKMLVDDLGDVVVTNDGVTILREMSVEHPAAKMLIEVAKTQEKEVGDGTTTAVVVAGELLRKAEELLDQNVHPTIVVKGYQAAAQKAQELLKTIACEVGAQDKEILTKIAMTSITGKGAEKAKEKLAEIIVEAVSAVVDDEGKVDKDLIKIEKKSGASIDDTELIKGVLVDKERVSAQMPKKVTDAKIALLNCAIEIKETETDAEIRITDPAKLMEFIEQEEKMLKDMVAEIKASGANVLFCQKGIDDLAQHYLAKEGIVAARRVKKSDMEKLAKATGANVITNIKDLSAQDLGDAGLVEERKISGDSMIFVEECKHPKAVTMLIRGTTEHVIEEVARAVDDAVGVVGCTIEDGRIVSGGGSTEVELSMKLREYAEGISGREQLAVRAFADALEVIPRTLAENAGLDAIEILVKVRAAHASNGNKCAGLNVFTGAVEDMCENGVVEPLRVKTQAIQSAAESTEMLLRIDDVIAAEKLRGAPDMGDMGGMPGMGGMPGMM
D(1A) dopamine receptor (Homo sapiens), sequence (P21728 whole entry, looked up): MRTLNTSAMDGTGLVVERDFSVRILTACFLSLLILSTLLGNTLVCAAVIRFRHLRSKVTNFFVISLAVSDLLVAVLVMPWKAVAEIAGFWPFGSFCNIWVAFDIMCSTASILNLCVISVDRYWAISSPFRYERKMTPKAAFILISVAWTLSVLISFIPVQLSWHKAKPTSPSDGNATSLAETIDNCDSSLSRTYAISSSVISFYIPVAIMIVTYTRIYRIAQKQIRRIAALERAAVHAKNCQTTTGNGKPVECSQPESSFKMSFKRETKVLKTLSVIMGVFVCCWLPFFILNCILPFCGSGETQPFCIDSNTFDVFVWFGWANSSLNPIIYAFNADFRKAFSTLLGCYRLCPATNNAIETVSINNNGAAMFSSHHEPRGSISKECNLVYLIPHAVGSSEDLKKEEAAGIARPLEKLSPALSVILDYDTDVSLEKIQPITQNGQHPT
Thioredoxin reductase 1, cytoplasmic (Rattus norvegicus), sequence (O89049 whole entry, looked up): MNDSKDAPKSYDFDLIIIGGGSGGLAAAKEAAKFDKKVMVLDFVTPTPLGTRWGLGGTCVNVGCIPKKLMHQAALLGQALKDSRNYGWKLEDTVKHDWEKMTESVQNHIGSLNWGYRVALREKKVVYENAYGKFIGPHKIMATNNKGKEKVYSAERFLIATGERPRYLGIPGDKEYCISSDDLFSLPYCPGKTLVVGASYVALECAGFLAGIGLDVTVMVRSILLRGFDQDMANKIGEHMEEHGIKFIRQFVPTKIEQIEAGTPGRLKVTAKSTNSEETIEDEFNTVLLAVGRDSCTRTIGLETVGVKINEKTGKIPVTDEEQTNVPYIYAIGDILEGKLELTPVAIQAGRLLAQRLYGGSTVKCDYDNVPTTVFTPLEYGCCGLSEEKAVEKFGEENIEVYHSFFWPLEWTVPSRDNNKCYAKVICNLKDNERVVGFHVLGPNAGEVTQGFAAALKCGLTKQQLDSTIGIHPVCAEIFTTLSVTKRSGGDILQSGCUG
ATP-dependent 6-phosphofructokinase (Trypanosoma brucei brucei), sequence (O15648 whole entry, looked up): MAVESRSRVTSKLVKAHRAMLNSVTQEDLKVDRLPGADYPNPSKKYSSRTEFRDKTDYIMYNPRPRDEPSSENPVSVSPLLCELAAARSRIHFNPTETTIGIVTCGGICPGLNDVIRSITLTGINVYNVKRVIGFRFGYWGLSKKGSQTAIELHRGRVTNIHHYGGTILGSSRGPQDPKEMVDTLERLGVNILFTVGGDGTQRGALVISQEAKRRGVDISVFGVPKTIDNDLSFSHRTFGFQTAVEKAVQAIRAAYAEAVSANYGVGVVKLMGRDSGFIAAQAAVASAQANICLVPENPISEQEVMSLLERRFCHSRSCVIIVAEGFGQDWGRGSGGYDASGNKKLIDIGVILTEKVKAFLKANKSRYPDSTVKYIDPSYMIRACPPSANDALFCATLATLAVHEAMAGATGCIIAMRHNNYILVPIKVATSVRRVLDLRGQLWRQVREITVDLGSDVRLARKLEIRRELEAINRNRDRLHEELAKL
M-phase phosphoprotein 8 (Homo sapiens), sequence (Q99549 whole entry, looked up): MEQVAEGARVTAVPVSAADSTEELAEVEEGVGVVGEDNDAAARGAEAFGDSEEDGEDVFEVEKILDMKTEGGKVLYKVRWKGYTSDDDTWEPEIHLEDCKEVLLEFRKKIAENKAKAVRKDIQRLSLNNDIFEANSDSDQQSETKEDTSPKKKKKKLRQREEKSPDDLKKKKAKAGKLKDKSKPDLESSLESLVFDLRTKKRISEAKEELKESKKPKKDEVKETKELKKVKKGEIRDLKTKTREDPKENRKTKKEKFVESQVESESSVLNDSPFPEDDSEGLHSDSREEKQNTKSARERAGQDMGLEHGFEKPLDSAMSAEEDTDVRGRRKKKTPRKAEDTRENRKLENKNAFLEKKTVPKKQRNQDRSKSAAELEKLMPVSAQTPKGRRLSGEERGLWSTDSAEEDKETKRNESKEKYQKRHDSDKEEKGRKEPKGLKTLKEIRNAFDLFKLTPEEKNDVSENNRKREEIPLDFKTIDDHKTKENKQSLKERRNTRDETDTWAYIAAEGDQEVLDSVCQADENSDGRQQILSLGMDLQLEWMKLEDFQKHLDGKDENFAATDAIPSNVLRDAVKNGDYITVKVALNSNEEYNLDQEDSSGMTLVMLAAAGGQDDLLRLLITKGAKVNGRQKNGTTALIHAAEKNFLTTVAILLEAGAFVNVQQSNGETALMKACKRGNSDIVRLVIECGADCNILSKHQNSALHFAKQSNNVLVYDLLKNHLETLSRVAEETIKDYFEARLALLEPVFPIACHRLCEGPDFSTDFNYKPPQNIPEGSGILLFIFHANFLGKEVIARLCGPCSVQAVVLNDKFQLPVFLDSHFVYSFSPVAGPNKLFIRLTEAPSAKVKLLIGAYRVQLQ
Beta-2 adrenergic receptor (Homo sapiens), sequence (P07550 whole entry, looked up): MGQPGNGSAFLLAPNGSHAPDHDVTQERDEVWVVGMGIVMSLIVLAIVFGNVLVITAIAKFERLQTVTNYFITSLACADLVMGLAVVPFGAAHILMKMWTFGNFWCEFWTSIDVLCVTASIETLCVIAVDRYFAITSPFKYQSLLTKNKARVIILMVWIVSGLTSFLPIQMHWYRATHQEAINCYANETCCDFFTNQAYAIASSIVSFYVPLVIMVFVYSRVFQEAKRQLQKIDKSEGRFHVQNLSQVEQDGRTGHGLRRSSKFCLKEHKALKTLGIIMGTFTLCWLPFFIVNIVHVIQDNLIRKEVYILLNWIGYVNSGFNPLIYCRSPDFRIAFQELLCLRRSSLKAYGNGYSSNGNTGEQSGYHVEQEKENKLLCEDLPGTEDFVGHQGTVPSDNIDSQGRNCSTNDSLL
Transient receptor potential cation channel subfamily V member 1 (Homo sapiens), sequence (Q8NER1 whole entry, looked up): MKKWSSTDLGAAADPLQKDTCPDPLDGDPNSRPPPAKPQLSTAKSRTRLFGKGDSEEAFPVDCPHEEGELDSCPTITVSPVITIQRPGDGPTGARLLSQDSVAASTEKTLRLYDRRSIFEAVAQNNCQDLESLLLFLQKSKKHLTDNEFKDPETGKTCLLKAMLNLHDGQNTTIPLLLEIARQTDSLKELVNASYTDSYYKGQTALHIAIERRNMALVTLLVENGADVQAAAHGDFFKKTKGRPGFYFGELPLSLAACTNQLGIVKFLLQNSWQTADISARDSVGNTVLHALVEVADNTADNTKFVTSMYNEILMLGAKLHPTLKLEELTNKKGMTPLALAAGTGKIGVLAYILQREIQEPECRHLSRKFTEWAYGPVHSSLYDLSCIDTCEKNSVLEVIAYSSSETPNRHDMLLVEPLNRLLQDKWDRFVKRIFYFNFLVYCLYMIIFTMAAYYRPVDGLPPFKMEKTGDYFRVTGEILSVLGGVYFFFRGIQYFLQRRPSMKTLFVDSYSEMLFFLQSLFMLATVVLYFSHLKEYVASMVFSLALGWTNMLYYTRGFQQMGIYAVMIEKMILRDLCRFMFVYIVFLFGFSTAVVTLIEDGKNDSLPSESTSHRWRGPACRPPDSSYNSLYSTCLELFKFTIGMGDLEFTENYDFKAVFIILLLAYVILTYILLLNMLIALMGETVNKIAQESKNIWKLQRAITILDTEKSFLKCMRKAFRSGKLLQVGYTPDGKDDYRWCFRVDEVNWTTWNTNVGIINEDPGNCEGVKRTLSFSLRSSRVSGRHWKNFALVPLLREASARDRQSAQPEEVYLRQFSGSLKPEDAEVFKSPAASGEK

For the compound `CC(=O)NCCc1c[nH]c2ccccc12`, the Potency result in test [1], in [2], in test [3], in test [7], in [8] and in [10] was “inactive” each time. In addition, the Potency entry in test [11] and in test [15] was “inactive” each time. The compound was classed as inactive in test [4], in test [5], in test [6], in test [9], in [12] and in [13]. Further, the outcome in test [14] was inactive.

In the case of `C[N+]1(C)C2CCC1CC(OC(=O)C(CO)c1ccccc1)C2` (configuration not stated), the Potency entry in test [1], in test [2], in [3], in test [16], in [7] and in test [8] was “inactive” throughout. The Potency result in [10], in [11], in [18] and in test [15] was “inactive” each time. The result in [4], in [5], in test [6], in test [17], in test [9] and in test [12] was inactive. The result in test [13] and in test [14] was inactive.

On to `CC(C)NC(C)Cc1ccc(I)cc1` (configuration not stated), for which the Potency result in test [1], in [2], in test [3], in test [19], in test [10] and in test [11] was “inactive” each time. The Potency result in [18] and in test [15] was “inactive” in each case. The outcome in test [4], in [5], in test [6], in [9], in test [12] and in test [14] was inactive.

As to `NC1CCc2cc(O)c(O)cc2C1` (configuration not stated), the Potency entry in [1], in test [2], in [3], in test [7] and in test [8] was “inactive” each time. The outcome in test [4], in test [5], in test [6], in test [9], in test [12] and in [13] was inactive. Besides, the compound was called inactive in [14]. Besides, the Potency in test [11] was 79.4 µM (active); in test [15], 0.158 µM (active).

In the case of `C[C@]12N[C@H](Cc3ccccc31)c1ccccc12`, the Potency entry in test [1], in test [2], in [3], in test [7], in test [8] and in test [20] was “inactive” each time. Moreover, the Potency result in test [10], in [11] and in [15] was “inactive” throughout. In addition, the result in [4], in [5], in test [6], in test [9], in test [12] and in test [13] was inactive. The call in test [14] was inactive. Moreover, the Potency in test [18] is 0.0075 µM (active).

For the compound `C[C@@H](N)Cc1cnc[nH]1`, the Potency entry in [1], in [2], in test [3], in test [7], in [8] and in test [10] was “inactive” throughout. Moreover, the Potency result in [11], in test [18] and in test [15] was “inactive” throughout. The result in [4], in test [5], in test [6], in [17], in [9] and in test [12] was inactive. For the same compound, the result in [13] and in test [14] was inactive.

Regarding `NC(N)=NOCCC(N)C(=O)O` (configuration not stated), the Potency entry in [1], in [2], in [3], in test [19], in test [7] and in test [8] was “inactive” in each case. For the same compound, the Potency result in test [10], in test [11], in test [18] and in test [15] was “inactive” in each case. The call in [4], in test [5], in test [6], in test [9], in test [12] and in test [13] was inactive. Further, in test [14], the outcome was inactive.

Source of the values: PubChem BioAssay (NCATS).
